From ChEMBL document CHEMBL3988442, “University of Dundee, Small-Polar-MMV Screening Library” (2021)
Out of some 48,000 compounds screened, about 13,000 (27%) showed an effect of 50% or more. This is one part of the list.

Each compound was assayed on Wolbachia pipientis (assay: Anti-Wolbachia Cell-Based Screen). Details: 5 µM.
Assay type: functional
Set-up: scale not given: in the data most compounds retested in dose-response had high values

| Structure (SMILES) | Percent Effect |
| --- | --- |
| O=C(Cc1cccnc1)N1CCC(OCc2ccccc2)CC1 | 5.712% |
| Cc1cc(CN2CCOC(C)(C(=O)N3CCOCC3)C2)no1 (centres undefined) | 109.8% |
| COCCN(C)C(=O)c1ccc(OC)cc1O | -1.632% |
| CC(N)C(=O)N1CCC(Oc2cccc(C(F)(F)F)c2)CC1 (centres undefined) | -15.39% |
| Cc1ccc2c(c1)nc1n2[C@@H](CNC(=O)c2cccnc2)COC1 | -3.716% |
| NC1CCc2c(ccc(=O)n2Cc2ccncc2)C1 (centres undefined) | -38.16% |
| CNC(=O)N1CCC2(CC1)c1ncc(C)n1CCN2C.O=C(O)C(F)(F)F.O=C(O)C(F)(F)F | 93.19% |
| Cc1cccc(=O)n1CCCNc1ncnc2c1CCNCC2 | -13.78% |
| COCc1cncc2c1CCN(C(=O)c1cscn1)C2 | 104.1% |
| COc1ncc(CN2CC[C@@](C)(O)[C@H](Oc3cccc(F)c3)C2)cn1 | 2.732% |
| CCOc1cccc(NC(=O)c2cscn2)n1 | -16.65% |
| Cc1cc(N2CCCC(N(C)C)C2)n2nc(C)cc2n1 (centres undefined) | 4.471% |
| COc1cc(N2CCC3(CCN(Cc4nccs4)CC3)C2)ncn1.O=C(O)C(F)(F)F | 189% |
| Cc1cccc(CN2C[C@@H]3OCCN(CC(=O)N(C)C)[C@@H]3C2)c1.O=C(O)C(F)(F)F | 97.29% |
| COc1cccc(-c2nccc(C3CCCN3C)n2)c1 (centres undefined) | 102% |
| CNc1ncccc1CN1CCN(C)CC(C(=O)N(C)C)C1 (centres undefined) | 106.5% |
| CN(Cc1ccccc1)C1(C(=O)NC(C)(C)CO)Cc2ccccc2C1 | 8.937% |
| CNS(=O)(=O)c1cccc(CNC(=O)CCc2ccsc2)c1 | 10.65% |
| O=C(O)CCc1nc2nccc(-c3ccc(F)cc3)n2n1 | 119.2% |
| Cc1cccnc1NC(=O)C1CCCN1Cc1ccccc1 (centres undefined) | 28.43% |
| Cc1nc(CN2CCC3(CCN(Cc4nccn4C)CC3)C2=O)cs1.O=C(O)C(F)(F)F.O=C(O)C(F)(F)F | 106% |
| CS(=O)(=O)N1CCCC12CCCN(S(=O)(=O)c1cc(F)cc(F)c1)C2 (centres undefined) | -5.366% |

| Structure (SMILES) | Percent Effect |
| --- | --- |
| CCc1nc(CN(C)Cc2nnc(-c3cccs3)o2)cs1 | -11.05% |
| COc1ccc(CCNC(=O)NCC(O)c2cccc(F)c2)cc1 (centres undefined) | 127.5% |
| c1ccc2sc(N3CCCN(c4ncnc5c4CCNC5)CC3)nc2c1 | -7.795% |
| Cc1cccc(-c2noc(CN3CCc4c(ncn4C4CC4)C3)n2)c1 | -0.5665% |
| Cc1cc2ccccc2n1CCC(=O)N1CCCC(O)(CN(C)C)CC1 (centres undefined) | -7.968% |
| Cc1cccc2c1OCCCC2NCc1nccn1Cc1ccccc1 (centres undefined) | -13.33% |
| Cn1ccnc1-c1cn(CCc2nnc(N)s2)nn1 | 90.14% |
| CC(=O)N1CCC2(CC1)C(=O)N(c1ccc(C)nc1)CCN2CC(C)C | -6.199% |
| Cc1ncsc1CN1CC[C@H]2OCC[C@@]2(C(=O)NC2CC2)C1.O=C(O)C(F)(F)F | 0.183% |
| CCOC(=O)c1nc(CN2CCC(NC(=O)C(C)C)CC2)cs1 | -9.152% |
| Cc1cccc(CS(=O)(=O)CC(=O)N(C)Cc2ccccc2F)c1 | -4.083% |
| CSc1nnc(CNC(=O)Nc2ccccc2Br)n1C | 152.8% |
| CN(Cc1ccccn1)C(=O)CC1CCOc2ccccc21 (centres undefined) | -4.334% |
| CC(C)C(NC(=O)Nc1cnn(CC(N)=O)c1)c1ccc(Cl)cc1 (centres undefined) | 4.509% |
| COc1ccc(Cl)cc1-c1cc(NC(=O)CNC(=O)C2CC2)[nH]n1 | -9.759% |
| Cc1ccc2c(c1)C1(CCN(C(N)=O)CC1)CN2C(=O)N(C)C | 10.3% |
| CN(Cc1nc2ccccc2c(=O)[nH]1)C[C@@H]1CCCN2CCCC[C@H]12 | -19.12% |
| Cc1cccnc1CN1CCN(CC(=O)N(C)C)[C@@H]2CS(=O)(=O)C[C@@H]21 | 1.676% |
| Cc1ccc2nc(C(=O)N3C[C@@H](C(=O)O)[C@H](c4cccnc4)C3)cn2c1 | 96.84% |
| CSCCC(O)C(=O)N(C)Cc1cnn(-c2ccc(F)cc2)c1 (centres undefined) | 17.62% |
| CCc1ccc(C(=O)Nc2ccc(CC3CC(=O)NC3=O)cc2)cc1 (centres undefined) | -15.63% |
| COCCc1noc(CN2CC(C)(c3ccccc3)CCC2=O)n1 (centres undefined) | -4.269% |

| Structure (SMILES) | Percent Effect |
| --- | --- |
| O=C(c1cccn1Cc1cccs1)N1CCN(C(=O)C2CC2)CC1 | -0.05599% |
| CSCCC(=O)N1CCC(Oc2cc(C)ccc2F)(C(=O)O)CC1 | 3.058% |
| Nc1cc(-c2c[nH]nc2C2CCCN2CCCc2ccccc2)ccn1 (centres undefined) | 114.8% |
| COc1ccc(-c2noc(C(N)CCSC)n2)cc1 (centres undefined) | 92.78% |
| COCc1nc2cc(NCc3scnc3C)ccc2o1 | 5.426% |
| COc1c(C)cnc(CNC(=O)c2cc(C)nc3onc(C)c23)c1C | -1.817% |
| CN(C)C(=O)c1cnn2c1OCCC2 | 85.82% |
| Cc1cncc(C(=O)N(c2ccc(F)cn2)C2CCOCC2)c1 | -4.438% |
| O=C(O)[C@@H]1CN(C(=O)Cc2ccccc2Cl)C[C@H]1C1CC1 | 117.2% |
| O=C(CCC(=O)N1CCC(Oc2ncccc2Br)CC1)c1ccccc1 | -8.42% |
| O=C(O)CCc1nc2nccc(C(F)(F)F)n2n1 | 112.1% |
| CCNC(=O)C1CCN(c2nccc(C3CCCC3)n2)C1 (centres undefined) | -5.882% |
| COCCN1CCC(NC(=O)C2(c3cc(C)cc(C)c3)CC2)CC1 | 0.6832% |
| Cc1nnsc1C(=O)NCc1cccnc1N(C)C | -2.409% |
| O=C(CO)N1CCC(F)(F)C2(CCN(c3ccccc3)C2)C1.O=C(O)C(F)(F)F (centres undefined) | 5.936% |
| O=C(O)c1nc(SCc2ccc(F)cc2)ncc1Br | 202.4% |
| CN(CC1(O)CCCN(c2ccccn2)C1)C(=O)Cc1ccsc1 (centres undefined) | -7.252% |
| C=C1c2ccccc2C(=O)N1CCC(=O)N1CCNC(=O)C1 | -10.5% |
| CCN(CCO)C(=O)C1CCC(=O)N(CCc2cccc(F)c2)C1 (centres undefined) | -9.721% |
| Cc1ccc(NC(=O)N2C[C@H]3CC[C@@H]2CN(Cc2cscn2)C3)cc1 | 4.002% |
| CC(=O)N1Cc2nccn2CC(CNC(=O)c2cccnc2)C1.O=C(O)C(F)(F)F (centres undefined) | -4.633% |
| CN(CCN1CCOCC1)C(=O)CCCOCCc1ccccc1 | 6.061% |

| Structure (SMILES) | Percent Effect |
| --- | --- |
| COc1cccc(S(=O)(=O)N2CCn3cnc(COCC4CC4)c3C2)c1 | -6.989% |
| Cc1nsc(N2CCN(C(=O)Nc3cccc(F)c3)CC2)n1 | -8.293% |
| CCOc1ccc(CCCC(=O)N2CCC(C(=O)NC)C2)cc1C (centres undefined) | 83.39% |
| Cc1nc(N2CCCC2)nc(C)c1NS(C)(=O)=O | 5.529% |
| c1cnn(CC2CN(CCCOc3ccc4c(c3)OCO4)CCO2)c1 (centres undefined) | 1.566% |
| COc1ccc(NC(=O)CCc2c(C)nc3cc(O)nn3c2C)cn1 | 3.127% |
| CN(Cc1ccccc1)CC(O)Cn1cnc2ccccc2c1=O (centres undefined) | 5.606% |
| CCN(CC)CC[C@H]1CN(C(=O)CC(C)(C)C)CC[C@H]1CC(=O)O | -10.9% |
| Cc1ccc(OCCN(C)Cc2ccc(S(=O)(=O)N(C)C)o2)cc1 | 101.9% |
| OCC1CCCN1c1cc(N2CCN(c3ccccn3)CC2)ncn1 (centres undefined) | 2.004% |
| CC(C)OCCC(=O)Nc1cccc(N2CCN(CC3CC3)CC2)c1 | -21.21% |
| CNc1cccc(C2CCCN(C(=O)Cc3ccccc3)C2)n1 (centres undefined) | 110.2% |
| Cn1ccnc1CN1CCC2(CC1)CCN(Cc1ccoc1)C2.O=C(O)C(F)(F)F.O=C(O)C(F)(F)F | -4.24% |
| O=C(c1ccc2c(c1)[nH]c(=O)n2C1CCCC1)N1CCC1 | -5.446% |
| CCn1ncc2c1C(COCC1CC1)N(Cc1ccccn1)CC2.O=C(O)C(F)(F)F.O=C(O)C(F)(F)F (centres undefined) | 3.009% |
| O=C(c1cc(-n2cccn2)ccn1)N1CCOc2ccc(F)cc21 | 11.86% |
| CCOC(=O)CNC(=O)N1CCN(c2ncccn2)CC1 | -13.49% |
| CCC(CC)NC(=O)c1ccc2c(c1)C(c1nc[nH]n1)CN2S(C)(=O)=O (centres undefined) | -0.8083% |
| CO[C@H]1CC[C@H]2[C@H]1OCCN2C(=O)c1ccc(C)nc1 | 6.779% |
| CN(CC1CCCCO1)C(=O)c1ccnc(OC2CCC2)c1 (centres undefined) | 4.497% |
| Nc1cc(-c2c[nH]nc2C2CCCN2S(=O)(=O)c2ccccc2)ccn1 (centres undefined) | 96.1% |
| Cc1nc(CN2C[C@@H]3CN(C(=O)c4cnccn4)C[C@@H]3C2)cs1.O=C(O)C(F)(F)F | 0.3524% |

| Structure (SMILES) | Percent Effect |
| --- | --- |
| O=C(NCC1CC1)[C@H]1CC[C@@H]2[C@@H](CCN2Cc2ccoc2)O1 | 3.009% |
| Cc1c(S(=O)(=O)N2CCCCC2c2nnc(-c3cccs3)o2)cnn1C (centres undefined) | 114.5% |
| COCC(=O)N1CCC(c2cccc(Cc3ccc(F)cc3)n2)CC1 | -12.66% |
| CCc1cc(N2CCN(c3ccc(Cl)cn3)CC2)n2nccc2n1 | 4.069% |
| CS(=O)(=O)N1CC2(CCN(CC3CC3)C2)Cc2ccccc21 (centres undefined) | 119.1% |
| O=C(N1CCOCC1)N1CCc2ncnc(NC3CC3)c2CC1 | 0.5236% |
| Cn1cccc1C(=O)N1CCN(Cc2ccncc2)c2ncccc2C1.O=C(O)C(F)(F)F.O=C(O)C(F)(F)F | -28.33% |
| CCc1nnc(CN2CCCCC2Cn2cncn2)o1 (centres undefined) | 78.77% |
| CCOc1cc(C(=O)N2CCCC(c3cc(C(N)=O)[nH]n3)C2)ccn1 (centres undefined) | -0.59% |
| Cc1nc(CN2C[C@@H]3CCCO[C@@H]3[C@H](NC(=O)CC3CC3)C2)cs1.O=C(O)C(F)(F)F | -2.843% |
| Cc1cc(CC(C)Nc2ncnc3cccc(F)c23)[nH]n1 (centres undefined) | -16.45% |
| CCc1nnc(CN2CCCCC2Cn2nc(C)nc2C)o1 (centres undefined) | 93.98% |
| Cc1cc(C)n(CC2CCCN2C(=O)c2ccc(N(C)C)nn2)n1 (centres undefined) | 107% |
| CCOC(=O)C1CCCCN1Cc1c[nH]nc1-c1cc2ccccc2o1 (centres undefined) | 10.01% |
| FC(F)(F)c1ccccc1CN1CCOC[C@H](Oc2cccnc2)C1 | -13.87% |
| COC(=O)c1cccc(NC(=O)CN2CCN(S(C)(=O)=O)CC2)c1 | 0.7545% |
| Cc1oc(CNC(=O)Cc2ccc3ccccc3c2)cc1C(=O)O | -0.3002% |
| Cc1oc(C(=O)O)cc1S(=O)(=O)Nc1cccc(Cl)c1F | 105.9% |
| c1cnnc(N2CCCC(NCc3nnc(-c4ccco4)o3)C2)c1 (centres undefined) | 5.713% |
| O=C(Nc1cnn(CCN2CCOCC2)c1)c1cc(F)ccc1F | -10.74% |
| O=C1NC2(CCN(C(=O)c3ccc(Cl)cn3)CC2)CC1c1ccccc1 (centres undefined) | -25.51% |
